In PubChem BioAssay (NCATS):
Inconclusive results are not listed. Where a call stands in place of a potency, no number is given. Active and inactive are the calls of the source. The call rests on the fitted dose curve; in most records, active means well fitted inhibition curve with a large enough effect; inconclusive means small, poorly fitted or top-dose-only effect; inactive means flat fitted curve, though single readings scatter.

Columns and labels:
[1] = target: Ubiquitin carboxyl-terminal hydrolase 1 (Homo sapiens) (UniProt O94782); assay: Inhibitors of USP1/UAF1: Pilot qHTS (AID 504865);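 further: rhodamine fluorescence freed from ubiquitin-rhodamine substrate followed over time; top concentration of the series differs between compounds; nearly all actives have a fitted effect of over 35% in size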
Chain of Ubiquitin carboxyl-terminal hydrolase 1 (Homo sapiens) (O94782 whole entry, looked up): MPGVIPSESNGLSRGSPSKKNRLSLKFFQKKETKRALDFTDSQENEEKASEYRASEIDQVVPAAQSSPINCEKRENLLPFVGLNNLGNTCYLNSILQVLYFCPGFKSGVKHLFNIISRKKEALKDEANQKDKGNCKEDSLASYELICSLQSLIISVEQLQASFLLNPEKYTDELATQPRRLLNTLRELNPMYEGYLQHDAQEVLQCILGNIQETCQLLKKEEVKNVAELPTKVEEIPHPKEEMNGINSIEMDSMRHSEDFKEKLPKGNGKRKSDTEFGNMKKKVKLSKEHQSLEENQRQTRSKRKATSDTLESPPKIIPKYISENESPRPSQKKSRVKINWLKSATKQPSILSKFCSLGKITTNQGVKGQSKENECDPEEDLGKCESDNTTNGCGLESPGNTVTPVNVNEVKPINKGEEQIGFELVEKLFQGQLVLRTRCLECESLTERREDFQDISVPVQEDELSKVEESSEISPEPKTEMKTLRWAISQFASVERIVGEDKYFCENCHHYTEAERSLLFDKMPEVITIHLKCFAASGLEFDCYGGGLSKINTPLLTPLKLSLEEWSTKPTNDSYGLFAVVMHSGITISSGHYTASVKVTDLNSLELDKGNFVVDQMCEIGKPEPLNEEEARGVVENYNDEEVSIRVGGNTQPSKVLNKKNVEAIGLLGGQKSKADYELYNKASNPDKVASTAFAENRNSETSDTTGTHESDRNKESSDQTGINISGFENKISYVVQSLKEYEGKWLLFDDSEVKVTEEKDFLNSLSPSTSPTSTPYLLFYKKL
In short: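 USP1/UAF1 complex at 1 nM preincubated 15 min at room temperature with compound, then Ub-Rho substrate added at 150 nM final. Fluorescence (480/540 nm) read kinetically in 50 mM HEPES pH 7.8, 0.5 mM EDTA, 1 mM TCEP, 0.1 mg/ml BSA, 0.01% Tween-20.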

AA1029 = assay: qHTS profiling for inhibitors of Plasmodium falciparum proliferation (AID 504749); further: nearly all actives have a fitted effect of over 60% in size; further: potency means the concentration at half of the fitted maximal effect; conditions: P. falciparum in erythrocytes, SYBR Green DNA, 72 h; series mostly up to 28.7 µM
In short: (§1)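 Each compound contacts P. falciparum-infected red blood cells for 72 h at 37 C; lysis buffer (Tris, EDTA, saponin, Triton X, SYBR Green I) is added and fluorescence measured next morning; values normalized to controls.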

CP211 = assay: as above; conditions: P. falciparum in erythrocytes, SYBR Green DNA, 72 h; series mostly up to 28.7 µM
In short: as §1

CP215 = assay: as above; conditions: P. falciparum in erythrocytes, SYBR Green DNA, 72 h; series mostly up to 28.7 µM
In short: as §1

CP217 = assay: as above; conditions: P. falciparum in erythrocytes, SYBR Green DNA, 72 h; series mostly up to 28.7 µM
In short: as §1

CP260 = assay: as above; conditions: P. falciparum in erythrocytes, SYBR Green DNA, 72 h; series mostly up to 28.7 µM
In short: as §1

CP297 = assay: as above; conditions: P. falciparum in erythrocytes, SYBR Green DNA, 72 h; series mostly up to 28.7 µM
In short: as §1

CP315 = assay: as above; conditions: P. falciparum in erythrocytes, SYBR Green DNA, 72 h; series mostly up to 28.7 µM
In short: as §1

CP335 = assay: as above; conditions: P. falciparum in erythrocytes, SYBR Green DNA, 72 h; series mostly up to 28.7 µM
In short: as §1

DIV14 = assay: as above; conditions: P. falciparum in erythrocytes, SYBR Green DNA, 72 h; series mostly up to 28.7 µM
In short: as §1

DIV17 = assay: as above; conditions: P. falciparum in erythrocytes, SYBR Green DNA, 72 h; series mostly up to 28.7 µM
In short: as §1

FAB9 = assay: as above; conditions: P. falciparum in erythrocytes, SYBR Green DNA, 72 h; series mostly up to 28.7 µM
In short: as §1

ICS = assay: as above; conditions: P. falciparum in erythrocytes, SYBR Green DNA, 72 h; series mostly up to 28.7 µM
In short: as §1

JCK = assay: as above; conditions: P. falciparum in erythrocytes, SYBR Green DNA, 72 h; series mostly up to 28.7 µM
In short: as §1

N140 = assay: as above; conditions: P. falciparum in erythrocytes, SYBR Green DNA, 72 h; series mostly up to 28.7 µM
In short: as §1

PC15 = assay: as above; conditions: P. falciparum in erythrocytes, SYBR Green DNA, 72 h; series mostly up to 28.7 µM
In short: as §1

TAB113 = assay: as above; conditions: P. falciparum in erythrocytes, SYBR Green DNA, 72 h; series mostly up to 28.7 µM
In short: as §1

TAB165 = assay: as above; conditions: P. falciparum in erythrocytes, SYBR Green DNA, 72 h; series mostly up to 28.7 µM
In short: as §1

W2 = assay: as above; conditions: P. falciparum in erythrocytes, SYBR Green DNA, 72 h; series mostly up to 28.7 µM
In short: as §1

[2] = target: Tyrosyl-DNA phosphodiesterase 1 (Homo sapiens) (UniProt Q9NUW8); assay: Confirmation Assay for Inhibitors of Tyrosyl-DNA Phosphodiesterase (TDP1) (AID 489007); conditions: recombinant human TDP1 enzymatic activity, dose-response; further: potency means the concentration at half of the fitted maximal effect; nearly all actives have a fitted effect of over 40% in size
Chain of Tyrosyl-DNA phosphodiesterase 1 (Homo sapiens) (Q9NUW8 whole entry, looked up): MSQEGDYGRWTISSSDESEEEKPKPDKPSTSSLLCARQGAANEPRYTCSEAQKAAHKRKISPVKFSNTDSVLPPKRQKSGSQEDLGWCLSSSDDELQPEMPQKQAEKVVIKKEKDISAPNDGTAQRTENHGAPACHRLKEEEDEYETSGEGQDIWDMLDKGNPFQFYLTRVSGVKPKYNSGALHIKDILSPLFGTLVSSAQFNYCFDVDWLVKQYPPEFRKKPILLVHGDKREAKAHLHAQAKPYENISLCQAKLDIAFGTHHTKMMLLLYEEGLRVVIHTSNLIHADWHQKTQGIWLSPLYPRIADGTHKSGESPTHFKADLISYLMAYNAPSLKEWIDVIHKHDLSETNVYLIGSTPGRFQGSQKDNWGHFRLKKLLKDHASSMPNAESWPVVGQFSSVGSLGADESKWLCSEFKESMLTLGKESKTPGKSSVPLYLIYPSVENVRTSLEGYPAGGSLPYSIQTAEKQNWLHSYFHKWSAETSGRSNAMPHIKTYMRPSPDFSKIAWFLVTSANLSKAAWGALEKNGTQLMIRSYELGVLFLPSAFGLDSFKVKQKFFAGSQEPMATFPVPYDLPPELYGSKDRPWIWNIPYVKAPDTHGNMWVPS
In short: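 AlphaScreen assay of tyrosine-FITC cleavage from a biotinylated DNA substrate (15 nM) by E. coli-expressed human Tdp1 (1 nM). Sequence: compound preincubation 15 min, reaction 5 min, bead detection 10 min, all at room temperature. No-enzyme wells give maximum signal.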

| Structure (SMILES) | Potency [1] | Potency (AA1029) | Potency (CP211) | Potency (CP215) | Potency (CP217) | Potency (CP260) | Potency (CP297) | Potency (CP315) | Potency (CP335) | Potency (DIV14) | Potency (DIV17) | Potency (FAB9) | Potency (ICS) | Potency (JCK) | Potency (N140) | Potency (PC15) | Potency (TAB113) | Potency (TAB165) | Potency (W2) | Potency [2] |
| --- | --- | --- | --- | --- | --- | --- | --- | --- | --- | --- | --- | --- | --- | --- | --- | --- | --- | --- | --- | --- |
| C=C1[C@@H]2CC[C@H](C2)C1(C)C | inactive | inactive | inactive | inactive | inactive | inactive | inactive | inactive | inactive | inactive | inactive | inactive | inactive | inactive | inactive | inactive | inactive | inactive | inactive | – |
| C[C@@H]1C(SC2Cn3cnc[n+]3C2)=C(C(=O)[O-])N2C(=O)[C@H]([C@@H](C)O)[C@@H]12 (some centres undefined) | inactive | inactive | inactive | inactive | inactive | inactive | inactive | inactive | inactive | inactive | inactive | inactive | inactive | inactive | inactive | inactive | inactive | inactive | inactive | – |
| CC(=O)Nc1ccc2nc3c(=O)[nH]c(=O)[nH]c3nc2c1 | – | – | – | – | – | – | – | – | – | – | – | – | – | – | – | – | – | – | – | 4470 nM (active) |
| CC[C@@H]1/C=C(\C)C[C@H](C)C[C@H](OC)[C@H]2O[C@@](O)(C(=O)C(=O)N3CCCC[C@H]3C(=O)O[C@H](/C(C)=C/[C@@H]3CC[C@H](Cl)[C@H](OC)C3)[C@H](C)[C@@H](O)CC1=O)[C@H](C)C[C@@H]2OC | inactive | inactive | inactive | inactive | inactive | inactive | inactive | inactive | inactive | inactive | inactive | inactive | inactive | inactive | inactive | inactive | inactive | inactive | inactive | – |
| Cc1ccc(CSc2nnc(SCC(=O)N/N=C/c3c[nH]c4ccccc34)s2)cc1 | – | – | – | – | – | – | – | – | – | – | – | – | – | – | – | – | – | – | – | 5620 nM (active) |
| O=C(O)CCCN1C(=O)/C(=C\c2ccco2)SC1=S | – | – | – | – | – | – | – | – | – | – | – | – | – | – | – | – | – | – | – | 2820 nM (active) |
| Cc1ccc(S(=O)(=O)NC(=O)NC(C)Cc2ccccc2)cc1 (centres undefined) | inactive | inactive | inactive | inactive | inactive | inactive | inactive | inactive | inactive | inactive | inactive | inactive | inactive | inactive | inactive | inactive | inactive | inactive | inactive | – |
| Cc1cnc(C(=O)O)cn1 | inactive | inactive | inactive | inactive | inactive | inactive | inactive | inactive | inactive | inactive | inactive | inactive | inactive | inactive | inactive | inactive | inactive | inactive | inactive | – |
| CC(=O)OCC1=C(C(=O)O)N2C(=O)C(NC(=O)CSc3ccncc3)[C@@H]2SC1 (some centres undefined) | inactive | – | – | – | – | – | – | – | – | – | – | – | – | – | – | – | – | – | – | 14100 nM (active) |
| Cc1ccc(Nc2ncccc2C(=O)O)cc1C | inactive | inactive | inactive | inactive | inactive | inactive | inactive | inactive | inactive | inactive | inactive | inactive | inactive | inactive | inactive | inactive | inactive | inactive | inactive | – |
| CC(C)C[C@@H](NC(=O)[C@@H](Cc1ccccc1)NC(=O)c1cnccn1)B(O)O | inactive | 112 nM (active) | 757 nM (active) | 675 nM (active) | 112 nM (active) | 100 nM (active) | 379 nM (active) | 379 nM (active) | 107 nM (active) | 601 nM (active) | 426 nM (active) | 141 nM (active) | 44.7 nM (active) | 141 nM (active) | 100 nM (active) | 316 nM (active) | 100 nM (active) | 70.8 nM (active) | 60.1 nM (active) | – |
| CC12C=CC(=O)C=C1[C@@H](F)CC1C2C(O)CC2(C)C1CC[C@]2(O)C(=O)CO (some centres undefined) | inactive | inactive | inactive | inactive | inactive | inactive | inactive | inactive | inactive | inactive | inactive | inactive | inactive | inactive | inactive | inactive | inactive | inactive | inactive | – |
| CO/N=C(/C(=O)NC1C(=O)N2C(C(=O)O)=C(COC(N)=O)CSC12)c1ccco1 (centres undefined) | inactive | – | – | – | – | – | – | – | – | – | – | – | – | – | – | – | – | – | – | 6310 nM (active) |
| S=c1[nH]nc(-c2cccnc2)n1/N=C/c1ccc(Br)s1 | – | – | – | – | – | – | – | – | – | – | – | – | – | – | – | – | – | – | – | 63100 nM (active) |
| COC(c1ccccc1)(c1ccccc1)C(Oc1nc(C)cc(C)n1)C(=O)O (centres undefined) | inactive | inactive | inactive | inactive | inactive | inactive | inactive | inactive | inactive | inactive | inactive | inactive | inactive | inactive | inactive | inactive | inactive | inactive | inactive | – |
| CCN(CC)C(=O)Nc1ccc(OC[C@H](O)CNC(C)(C)C)c(C(C)=O)c1 | inactive | inactive | inactive | inactive | inactive | inactive | inactive | inactive | inactive | inactive | inactive | inactive | inactive | inactive | inactive | inactive | inactive | inactive | inactive | – |
| Cc1ccc2cc(C)c3nnc(SCC(=O)NCc4ccco4)n3c2c1 | – | – | – | – | – | – | – | – | – | – | – | – | – | – | – | – | – | – | – | 35500 nM (active) |
